Test results published in ChEMBL document CHEMBL4513216, “Probing the Open Global Health Chemical Diversity Library for Multistage-Active Starting Points for Next-Generation Antimalarials” (ACS Infect Dis, 2020).
Among all 69,000 compounds or so, about 8,600 (12%) showed an effect of 50% or more. The sample holds strong results, similar compounds and a random draw of the others, so the mix is not that of the screen.

tested on: Plasmodium berghei; test: Screen against P. berghei liver stage (PbLuc), transformed with Luciferase, at 10uM; assay type: functional, HepG2; conditions: tested at 10 uM

**Q.** Which INHIBITION does the source give for `Cn1ncc2c(=O)[nH]c(CN3CCc4ccccc4C3)nc21` here?
**A.** The INHIBITION was 40%.

**Q.** For `Cc1nc(CNCC2CN(C)CCO2)cs1` (stereo not given), which INHIBITION is on record?
**A.** Its INHIBITION is 51.6%.

**Q.** Which INHIBITION does the source give for `CN(Cc1cscn1)C(=O)C(c1ccccc1)N1CCSCC1` (stereo not given) here?
**A.** Its INHIBITION is 60.3%.

**Q.** How did the INHIBITION turn out when `CN1CCN(c2ccccc2NC(=O)c2ccco2)CC1` was run?
**A.** The INHIBITION was 50.4%.

**Q.** With `O=C(Cc1cccnc1)N1C[C@H]2CC[C@@H](C1)N(Cc1ccccc1)C2=O` as the compound, how does the INHIBITION read?
**A.** Its INHIBITION is 40.4%.

**Q.** Which INHIBITION does the source give for `COc1cc(F)ccc1NC(=O)NC(C)C(=O)NC(C)(C)C` (stereo not given) here?
**A.** The INHIBITION was 50.1%.

**Q.** `Fc1cccc(O[C@@H]2C[C@H]3CN(Cc4ccccn4)CCN3C2)c1` was tested. Which INHIBITION did it give?
**A.** Its INHIBITION is 85.4%.

**Q.** `Fc1cnc(N2CCCC3(CN(Cc4ccccc4)CCO3)C2)nc1` (stereo not given) was tested. Which INHIBITION did it give?
**A.** The INHIBITION was -15.3%.

**Q.** With `CN1CCN(c2ccc(NCc3ccc(OC(F)(F)F)cc3)cn2)CC1` as the compound, how does the INHIBITION read?
**A.** The INHIBITION was 83.2%.

**Q.** Which INHIBITION does the source give for `CCc1cccc(CC(=O)NC2CCN(C(=O)NC(C)(C)C)CC2)c1` here?
**A.** Its INHIBITION is 12.6%.

**Q.** `Cc1cnn(CC2CCCN2CC(=O)NC2CCOCC2)c1` (stereo not given) was tested. Which INHIBITION did it give?
**A.** The INHIBITION was 15.3%.

**Q.** For `O=S(=O)(C1CC1)N1CCC2(CCCN(c3ncccn3)C2)C1` (stereo not given), which INHIBITION is on record?
**A.** The INHIBITION was 19.6%.

**Q.** Which INHIBITION does the source give for `CC(C)COCC(NC(=O)c1cc[nH]n1)c1ccco1` (stereo not given) here?
**A.** The INHIBITION was 53.8%.

**Q.** With `O=C(NC1CCCC1)c1ccc(COCC(F)(F)F)o1` as the compound, how does the INHIBITION read?
**A.** Its INHIBITION is 31.6%.

**Q.** How did the INHIBITION turn out when `CC(C)N(C)C(=O)CN1C(=O)OC[C@@H]1c1ccccc1` was run?
**A.** The INHIBITION was 58.2%.

**Q.** How did the INHIBITION turn out when `Cc1ccc(N2CC[C@H]3CO[C@H](CN(C)Cc4ccco4)[C@H]3C2)nn1` was run?
**A.** Its INHIBITION is 53.4%.

**Q.** For `CCN1CCC2(C=C(C(=O)NC3CC3)c3ccccc32)CC1`, which INHIBITION is on record?
**A.** The INHIBITION was 12.4%.

**Q.** How did the INHIBITION turn out when `Cc1ccoc1CNCc1nnc2n1CCCC2C(F)(F)F` (stereo not given) was run?
**A.** The INHIBITION was 47.4%.

**Q.** Which INHIBITION does the source give for `CC(C)N(Cc1cccnc1)C(=O)CSc1ccc(C#N)cc1` here?
**A.** Its INHIBITION is 2.82%.

**Q.** How did the INHIBITION turn out when `Cc1cc(C)n(-c2ccc(C(=O)NCC(c3cccs3)N(C)C)cc2)n1` (stereo not given) was run?
**A.** Its INHIBITION is 30%.

**Q.** `Cc1nc(-c2ccc(S(=O)(=O)N3CCOCC3)cc2)co1` was tested. Which INHIBITION did it give?
**A.** The INHIBITION was 14.8%.

**Q.** Which INHIBITION does the source give for `CCOCC1CN(S(=O)(=O)N(C)C)Cc2cnn(C)c21` (stereo not given) here?
**A.** The INHIBITION was 33.5%.

**Q.** How did the INHIBITION turn out when `COc1cc(-c2cccc3c2OC(CN)C3)cc(OC)c1OC` (stereo not given) was run?
**A.** Its INHIBITION is 48%.

**Q.** `Cc1nc(C)n(C2CCCN(C(=O)c3ccc4[nH]nnc4c3)C2)n1` (stereo not given) was tested. Which INHIBITION did it give?
**A.** The INHIBITION was 21.9%.

**Q.** For `O=C(Nc1nc2c(s1)CNCC2)NC1CCCC1`, which INHIBITION is on record?
**A.** The INHIBITION was 44.5%.

**Q.** `CCc1nc(C)c(C(=O)NCCNC(=O)c2cccs2)s1` was tested. Which INHIBITION did it give?
**A.** The INHIBITION was 58%.

**Q.** Which INHIBITION does the source give for `O=C1[C@H]2CN(CC3CCOCC3)C[C@H]2CN1c1ccsc1` here?
**A.** The INHIBITION was 5.63%.

**Q.** Which INHIBITION does the source give for `Cc1oc(C(C)C)cc1C(=O)N1C[C@@H]2CC[C@H]1CN(C(=O)N(C)C)C2` here?
**A.** Its INHIBITION is -14.3%.

**Q.** With `O=C(c1ccc(N2CCOCC2)cc1)N1CCCC(n2ccnc2)C1` (stereo not given) as the compound, how does the INHIBITION read?
**A.** Its INHIBITION is 41.415%.

**Q.** For `COc1cc(N2CC[C@H](O)[C@@H]2Cc2cnn(C)c2)ncn1`, which INHIBITION is on record?
**A.** The INHIBITION was 22.7%.

**Q.** With `c1ccc(CCN2CCCC(c3ccnc4nccn34)C2)cc1` (stereo not given) as the compound, how does the INHIBITION read?
**A.** The INHIBITION was 39.1%.

**Q.** Which INHIBITION does the source give for `Cc1ccc(C(=O)N2CCC3(CC(N(C)c4ccncn4)C3)C2)cn1` (stereo not given) here?
**A.** Its INHIBITION is 41.2%.

**Q.** How did the INHIBITION turn out when `CCn1nnc2c1C(COC)CN(Cc1cccs1)C2` (stereo not given) was run?
**A.** Its INHIBITION is -0.113%.

**Q.** `Cc1csc(CN2C[C@@H]3COC[C@]3(COCC(=O)N(C)C)C2)n1` was tested. Which INHIBITION did it give?
**A.** The INHIBITION was -2.35%.

**Q.** How did the INHIBITION turn out when `CC(NC(=O)N1CCNC(=O)CC1)c1ccc(OC(F)F)cc1` (stereo not given) was run?
**A.** The INHIBITION was -18.3%.

**Q.** For `COc1cccc(OC)c1-c1c[nH]c(C)n1`, which INHIBITION is on record?
**A.** The INHIBITION was 1.56%.

**Q.** With `COCCN1CCC(c2nc3ccc(-c4ccccc4)cn3n2)CC1` as the compound, how does the INHIBITION read?
**A.** Its INHIBITION is -18.4%.

**Q.** For `Cc1nc(C)n(CC2CCCN(CCCc3ccccc3)C2)n1` (stereo not given), which INHIBITION is on record?
**A.** The INHIBITION was 44.3%.

**Q.** How did the INHIBITION turn out when `COc1cccc(C(=O)N2CCc3nc(C4CCCN4)ncc3C2)c1` (stereo not given) was run?
**A.** Its INHIBITION is 59.3%.

**Q.** With `CC(NCc1ccco1)c1nnc2n1CCCC2` (stereo not given) as the compound, how does the INHIBITION read?
**A.** Its INHIBITION is 52.9%.

**Q.** How did the INHIBITION turn out when `CCS(=O)(=O)CCN1CCN(C(C)c2cccnc2)CC1` (stereo not given) was run?
**A.** Its INHIBITION is 24.2%.

**Q.** For `Cc1cccc(CN2CCCn3c(nnc3CN3CCCC3=O)C2)n1`, which INHIBITION is on record?
**A.** The INHIBITION was 24.8%.

**Q.** Which INHIBITION does the source give for `CC(C)N1CCC(Cc2cc(-c3cccc(C(=O)O)c3)ncn2)CC1` here?
**A.** The INHIBITION was 23.4%.

**Q.** How did the INHIBITION turn out when `c1cnnc(N2CCCC(NCc3ccc(-n4ccnc4)cc3)C2)c1` (stereo not given) was run?
**A.** Its INHIBITION is 15.2%.

**Q.** For `COc1cccc(CN(C)Cc2nc(C(C)C)no2)c1`, which INHIBITION is on record?
**A.** Its INHIBITION is 61.9%.

**Q.** `COCCCNC(=O)Cc1nc(-c2ccncc2)n[nH]1` was tested. Which INHIBITION did it give?
**A.** Its INHIBITION is 77.7%.

**Q.** `Cc1ccc(C(=O)NC2CCN(C(=O)Nc3ccccn3)CC2)o1` was tested. Which INHIBITION did it give?
**A.** Its INHIBITION is -1.58%.

**Q.** How did the INHIBITION turn out when `COCCN1CCN(c2nc(O)cc(Cc3ccccc3F)n2)CC1` was run?
**A.** Its INHIBITION is 38.7%.

**Q.** For `CCOCC1CN(c2ccncn2)Cc2cnn(CC)c21` (stereo not given), which INHIBITION is on record?
**A.** Its INHIBITION is 5.67%.

**Q.** With `CC(NCc1nnc2n1CCCC2)C(=O)N1CCc2sccc2C1` (stereo not given) as the compound, how does the INHIBITION read?
**A.** The INHIBITION was -21.9%.

**Q.** `CCCS(=O)(=O)N1CCN(c2ccc3nnc(CC)n3n2)CC1` was tested. Which INHIBITION did it give?
**A.** Its INHIBITION is -37.2%.

**Q.** How did the INHIBITION turn out when `CCOC(=O)NCCC(=O)NCc1ccc(Oc2cccc(F)c2)nc1` was run?
**A.** The INHIBITION was 35.5%.

**Q.** For `Cc1nc(C(C)C)sc1C(=O)N1CCN(C2CCSCC2)CC1`, which INHIBITION is on record?
**A.** The INHIBITION was -21.3%.

**Q.** With `NC(=O)c1csc(N2CCN(C3CCc4ccccc4C3)CC2)n1` (stereo not given) as the compound, how does the INHIBITION read?
**A.** The INHIBITION was 47.6%.

**Q.** For `COc1ccc2c(c1)C(=O)NC1(CC2)CCN(Cc2ccc(F)cc2)C1` (stereo not given), which INHIBITION is on record?
**A.** The INHIBITION was 13.621%.

**Q.** With `O=C(N1CCOCC1)[C@@]12CCO[C@@H]1CCN(Cc1ccccc1F)C2` as the compound, how does the INHIBITION read?
**A.** The INHIBITION was 36.3%.

**Q.** With `CC(C)c1nc(CN2CCCC(Cn3cncn3)C2)cs1` (stereo not given) as the compound, how does the INHIBITION read?
**A.** The INHIBITION was 31.2%.

**Q.** With `CC1(C(=O)N2CCOCC2)CN(Cc2cccnc2)CCO1` (stereo not given) as the compound, how does the INHIBITION read?
**A.** The INHIBITION was 2.71%.

**Q.** With `O=C(CCc1nc(-c2ccccn2)no1)N1CCCC1c1ccsc1` (stereo not given) as the compound, how does the INHIBITION read?
**A.** The INHIBITION was 7.08%.

**Q.** How did the INHIBITION turn out when `Cc1cc(C)c2[nH]c(C(=O)NCCN3CCOC3=O)c(C)c2c1` was run?
**A.** The INHIBITION was 24%.

**Q.** For `CC(C)NC(=O)C(NC(=O)N1CCN(c2ccc(Cl)cc2)CC1)C(C)C` (stereo not given), which INHIBITION is on record?
**A.** The INHIBITION was -9.39%.

**Q.** `CN(C)CC1[C@H]2CN(C(=O)c3cc(=O)[nH]c4ccc(F)cc34)C[C@@H]12` (stereo not given in full) was tested. Which INHIBITION did it give?
**A.** The INHIBITION was 43%.

**Q.** Which INHIBITION does the source give for `C[S+]([O-])CCNC(=O)N1CCSC2(CCCCC2)C1` (stereo not given) here?
**A.** The INHIBITION was 25.4%.

**Q.** With `CN1CCN(CCNC(=O)C(OC2CCCC2)c2ccccc2)CC1` (stereo not given) as the compound, how does the INHIBITION read?
**A.** Its INHIBITION is 35.2%.

**Q.** For `Cc1cc2n(n1)CC(CNCc1ccccc1-n1cccn1)CN2` (stereo not given), which INHIBITION is on record?
**A.** The INHIBITION was -18.605%.

**Q.** Which INHIBITION does the source give for `O=C1CC2(CNCCN(C(=O)Nc3ccccc3)C2)CN1` (stereo not given) here?
**A.** The INHIBITION was 16.1%.

**Q.** For `Cc1ccc(S(=O)(=O)NC(=O)CCOCc2ccccc2)s1`, which INHIBITION is on record?
**A.** The INHIBITION was 36.3%.

**Q.** How did the INHIBITION turn out when `Cc1nc(CN(C)C2CCN(Cc3ccc(Cl)s3)C2)no1` (stereo not given) was run?
**A.** Its INHIBITION is -35.7%.

**Q.** Which INHIBITION does the source give for `Cc1nnc([C@@H]2CC[C@@H]3[C@@H](CCN3C3CCOCC3)O2)o1` here?
**A.** The INHIBITION was 60.3%.

**Q.** With `Cc1csc2c(N3CCNC(C(=O)NCc4cccnc4)C3)ncnc12` (stereo not given) as the compound, how does the INHIBITION read?
**A.** The INHIBITION was 16.9%.
